According to PubChem BioAssay (NCATS):
Records with an inconclusive call do not appear. A call without a number means that no potency is given here. The source made the active and inactive calls. Calls follow the shape of the dose curve; as a rule, active = well fitted cell-killing curve with a large enough effect; inconclusive = small, poorly fitted or top-dose-only effect; inactive = flat fitted curve, though single readings scatter.

Test: qHTS of pediatric cancer cell lines to identify multiple opportunities for drug repurposing: Primary screen for Rh18 cells (AID 1347102); also: nearly all actives have a fitted effect of over 65% in size
Details: Rh18 rhabdomyosarcoma viability, CellTiter-Glo luminescence, 48 h; series mostly up to 46 µM
Source text: Drug repurposing or repositioning has been offered as a strategy for drug development in oncology programs. This approach has special potential for childhood cancers and other rare or orphan diseases, where the expected return on new drug development has been a disincentive to pharmaceuticals.
In this project we exploit the poly-pharmacology of drugs to discover new indications via phenotypic screening of a panel of 19 well-characterized cell lines derived from solid tumors seen in children and adolescents. The goal is to identify approved drugs with previously unrecognized anticancer properties that has the potential to reveal new mechanisms and biological processes involved in carcinogenesis or drug resistance. We employed a titration-based paradigm (quantitative high-throughput screening or qHTS), where all compounds were tested at multiple concentrations for their effect on cell viability. Concentration-response curves (CRCs) were derived directly from the primary screen, and both potency and efficacy values were used to identify compounds with robust bioactivity profiles. We screened the NIH Chemical Genomics Center (NCGC) Pharmaceutical Collection (NPC) and Mechanism Interrogation Plate (MIPE) small molecule collections of approved and investigational compounds against these cell lines; and measured metabolically active cells after 48 hours of compound treatment as a proxy for cell viability.
Assay Submitter: Nathalia J. Martinez, National Center for Advancing Translational Sciences, National Institutes of Health, Rockville, MD, USA; email: natalia.martinez@nih.gov
[1] Shen, M et al. Quantitative high-throughput phenotypic screening of pediatric cancer cell lines identifies multiple opportunities for drug repurposing. Oncotarget 2017 Dec 19;9(4):4758-4772. PMID 29435139.
The cells were obtained from University of North Carolina (UNC), Pediatric Preclinical Testing Program (PPT), and Coriell Institute (CI).
qHTS cell viability assay:
Cells were assayed in growth media at a density of 500-1,000 cells/well. Five microliters of cells were dispensed into 1,536-well, white, solid-bottom, TC-treated plates (Greiner Bio One) using a multidrop dispenser and incubated at 37 degrees C, 5% CO2, under a humidified atmosphere for 5 hours. Twenty-three nanoliters of compounds and controls (neutral control DMSO or positive control bortezomib at final concentration of 2.3 µM) were subsequently transferred by Kalypsys pintool. For primary screens, the MIPE collection was tested at 11-point dilutions (final concentrations range from 0.78 nM to 46 µM) and the NPC collection at 8-point dilutions (final concentrations range from 0.59 nM to 46 µM). Compounds tested in follow-up screens were assayed at 11-point dilutions. Cells were incubated for 48 hours, followed by addition of 3 µL of CellTiter-Glo (Promega). After a 15 min incubation at room temperature, samples were analyzed for luminescence intensity using a ViewLux High-throughput CCD imager equipped with clear filters.
Potency is read from the fitted curve at half-maximal effect.

Row | SMILES | Potency
1 | CC(C)OC(=O)C(C(=O)OC(C)C)=C1SC=CS1 | inactive
2 | Cc1c(-c2ccc(O)cc2)n(Cc2ccc(OCCN3CCCCCC3)cc2)c2ccc(O)cc12 | inactive
3 | CNC1CCCN(c2c(F)cc3c(=O)c(C(=O)O)cn(C4CC4)c3c2OC)C1 (stereo not given) | inactive
4 | N[C@@H](Cc1ccc(O)c(O)c1)C(=O)O | inactive
5 | CCOc1cc(N)c(Cl)cc1C(=O)NCC1CN(Cc2ccc(F)cc2)CCO1 (stereo not given) | inactive
6 | CCCOc1ccc(C(=O)OCCN(CC)CC)cc1N | inactive
7 | COc1cc(NS(=O)(=O)c2ccc(N)cc2)nc(OC)n1 | inactive
8 | CC(C)(C)C(=O)OCOP(=O)(COCCn1cnc2c(N)ncnc21)OCOC(=O)C(C)(C)C | inactive
9 | CNC(=O)c1cc(Oc2ccc(NC(=O)Nc3ccc(Cl)c(C(F)(F)F)c3)cc2)ccn1 | 18.7 µM (active)
10 | Cc1cc(NS(=O)(=O)c2ccc(N)cc2)no1 | inactive
11 | Cn1nnc2c(C(N)=O)ncn2c1=O | inactive
12 | NCCCC(O)(P(=O)(O)O)P(=O)(O)O | inactive
13 | CC1=C(C(=O)O)N2C(=O)[C@@H](NC(=O)C(N)c3ccccc3)[C@H]2SC1 (stereo not given in full) | inactive
14 | NS(=O)(=O)c1cc2c(cc1Cl)NC(C(Cl)Cl)NS2(=O)=O (stereo not given) | inactive
15 | CCc1cc(C(N)=S)ccn1 | inactive
16 | O=C(O)c1cc(=O)[nH]c(=O)[nH]1 | inactive
17 | CC(C)OC(=O)OCOP(=O)(CO[C@H](C)Cn1cnc2c(N)ncnc21)OCOC(=O)OC(C)C | inactive
18 | OC(Cn1cncn1)(Cn1cncn1)c1ccc(F)cc1F | inactive
19 | CCc1c2c(nc3ccc(OC(=O)N4CCC(N5CCCCC5)CC4)cc13)-c1cc3c(c(=O)n1C2)COC(=O)[C@]3(O)CC | 18.7 µM (active)
20 | CO[C@@]12[C@H](COC(N)=O)C3=C(C(=O)C(C)=C(N)C3=O)N1C[C@@H]1N[C@@H]12 | 18.7 µM (active)

Row | SMILES | Potency
21 | CC[C@H](NC(C)C)[C@H](O)c1ccc(O)c2[nH]c(=O)ccc12 | inactive
22 | COc1cccc(N(C)C(=S)Oc2ccc3c(c2)CCCC3)n1 | inactive
23 | Cc1nnc(C(=O)NC(C)(C)c2nc(C(=O)NCc3ccc(F)cc3)c(O)c(=O)n2C)o1 | inactive
24 | CCCCCCNC(=O)n1cc(F)c(=O)[nH]c1=O | inactive
25 | Cc1ncc([N+](=O)[O-])n1CCO | inactive
26 | CCCCc1oc2ccc(NS(C)(=O)=O)cc2c1C(=O)c1ccc(OCCCN(CCCC)CCCC)cc1 | 18.7 µM (active)
27 | COc1ccc2c(c1)c(CC(=O)OCC(=O)O)c(C)n2C(=O)c1ccc(Cl)cc1 | inactive
28 | Cc1cccc(Nc2ccncc2S(=O)(=O)NC(=O)NC(C)C)c1 | inactive
29 | CN(C)CCc1c[nH]c2ccc(C[C@H]3COC(=O)N3)cc12 | inactive
30 | O=C(O)c1ccc(-n2nc(-c3ccccc3O)nc2-c2ccccc2O)cc1 | inactive
31 | O=S(=O)(c1cccc2cnccc12)N1CCCNCC1 | inactive
32 | COC(c1ccccc1)(c1ccccc1)[C@H](Oc1nc(C)cc(C)n1)C(=O)O | inactive
33 | CCC(C)(C)c1ccc(CC(C)CN2C[C@@H](C)O[C@@H](C)C2)cc1 (stereo not given in full) | inactive
34 | CNNCc1ccc(C(=O)NC(C)C)cc1 | inactive
35 | NC(N)=NC(N)=NCCc1ccccc1 | inactive
36 | CNS(=O)(=O)CCc1ccc2[nH]cc(C3CCN(C)CC3)c2c1 | inactive
37 | O=C(NCC1CN(c2ccc(N3CCOCC3=O)cc2)C(=O)O1)c1ccc(Cl)s1 (stereo not given) | inactive
38 | CCn1cc(C(=O)O)c(=O)c2cc(F)c(N3CCN(C)CC3)cc21 | inactive
39 | Nc1ccc(S(=O)(=O)Nc2ccccn2)cc1 | inactive
40 | CCN[C@H]1C[C@H](C)S(=O)(=O)c2sc(S(N)(=O)=O)cc21 | inactive
